PubChem BioAssay AID1159580 (chemical genetic matrix, 2015)
Out of some 5,500 compounds screened, about 2,000 (36%) were called active. Another 18% or so got no clear call; they are omitted. Rule as the data show it: active = normalized growth mostly below about 0.91 (no sharp cut-off); inconclusive = no clear call, values can overlap the other calls; inactive = mostly above about 0.92. This is one part of the list.

Assay: chemical genetic growth profiling, strain panel (AID 1159580);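 also: tested at 20 µM; growth read once vehicle control cultures reached saturation at 30 °C; 1 = growth at the plate median or of vehicle wells; lower values mean less growth of the strain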
Details: growth OD

Measured: normalized growth

CN1CCC[C@@H]1CCO[C@](C)(c1ccccc1)c1ccc(Cl)cc1
active: S. cerevisiae deletion strains, locus YLR039C, strain RIC1, hits give low values 1.41 [resistant] | S. cerevisiae deletion strains, locus YLR262C, strain YPT6, hits give low values 1.46 [resistant] | S. cerevisiae deletion strains, locus YLR342W, strain FKS1, hits give low values 0.893 | S. cerevisiae deletion strains, locus YLR418C, strain cdc73, hits give low values 0.682 | S. cerevisiae deletion strains, locus YNL071W, strain lat1, hits give low values 0.888 | S. cerevisiae deletion strains, locus YNL209W, strain ssb2, hits give low values 0.877 | S. cerevisiae deletion strains, locus YNL248C, strain rpa49, hits give low values 0.836 | S. cerevisiae deletion strains, locus YOL006C, strain TOP1, hits give low values 0.417 | S. cerevisiae deletion strains, locus YOR270C, strain vph1, hits give low values 0.616
inactive: S. cerevisiae deletion strains, locus YJR075W, strain HOC1, hits give low values 0.92 | S. cerevisiae deletion strains, locus YKL009W, strain mrt4, hits give low values 0.977 | S. cerevisiae deletion strains, locus YKL068W, hits give low values 0.992 | S. cerevisiae deletion strains, locus YKL085W, strain MDH1 (second series), hits give low values 0.995 | S. cerevisiae deletion strains, locus YKL085W, strain MDH1, hits give low values 0.995 | S. cerevisiae deletion strains, locus YKL160W, strain elf1, hits give low values 0.977 | S. cerevisiae deletion strains, locus YKL190W, strain CNB1, hits give low values 0.977 | S. cerevisiae deletion strains, locus YKR001C, strain vps1, hits give low values 1.02 | S. cerevisiae deletion strains, locus YKR026C, strain gcn3, hits give low values 1.02 | S. cerevisiae deletion strains, locus YKR091W, strain srl3, hits give low values 1 | S. cerevisiae deletion strains, locus YLL001W, strain dnm1, hits give low values 0.946 | S. cerevisiae deletion strains, locus YLL026W, hits give low values 0.988 | S. cerevisiae deletion strains, locus YLL041C, strain sdh2, hits give low values 0.992 | S. cerevisiae deletion strains, locus YLR027C, strain aat2, hits give low values 0.98 | S. cerevisiae deletion strains, locus YLR058C, strain SHM2, hits give low values 0.994 | S. cerevisiae deletion strains, locus YLR102C, strain apc9, hits give low values 0.997 | S. cerevisiae deletion strains, locus YLR113W, strain HOG1, hits give low values 0.969 | S. cerevisiae deletion strains, locus YLR221C, strain rsa3, hits give low values 0.932 | S. cerevisiae deletion strains, locus YLR258W, strain gsy2, hits give low values 0.977 | S. cerevisiae deletion strains, locus YLR262C, strain YPT6 (second series), hits give low values 1.07 | S. cerevisiae deletion strains, locus YLR268W, strain sec22, hits give low values 0.929 | S. cerevisiae deletion strains, locus YLR320W, strain mms22, hits give low values 0.878 | S. cerevisiae deletion strains, locus YLR330W, strain CHS5, hits give low values 1.02 | S. cerevisiae deletion strains, locus YLR342W, strain FKS1 (second series), hits give low values 0.834 | S. cerevisiae deletion strains, locus YLR357W, strain rsc2, hits give low values 1.01 | S. cerevisiae deletion strains, locus YLR370C, strain arc18, hits give low values 0.966 | S. cerevisiae deletion strains, locus YLR371W, strain rom2, hits give low values 0.994 | S. cerevisiae deletion strains, locus YLR384C, strain iki3, hits give low values 1.01 | S. cerevisiae deletion strains, locus YML016C, strain PPZ1, hits give low values 1.02 | S. cerevisiae deletion strains, locus YML032C, strain rad52, hits give low values 0.98 | S. cerevisiae deletion strains, locus YML120C, strain ndi1, hits give low values 1 | S. cerevisiae deletion strains, locus YML124C, strain tub3, hits give low values 0.994 | S. cerevisiae deletion strains, locus YMR058W, strain fet3, hits give low values 0.953 | S. cerevisiae deletion strains, locus YMR078C, strain ctf18, hits give low values 0.993 | S. cerevisiae deletion strains, locus YMR125W, strain sto1, hits give low values 0.96 | S. cerevisiae deletion strains, locus YMR129W, hits give low values 0.99 | S. cerevisiae deletion strains, locus YMR205C, strain PFK2, hits give low values 0.955 | S. cerevisiae deletion strains, locus YMR223W, strain ubp8, hits give low values 0.964 | S. cerevisiae deletion strains, locus YMR231W, strain pep5, hits give low values 1.01 | S. cerevisiae deletion strains, locus YMR263W, strain SAP30, hits give low values 0.976 | S. cerevisiae deletion strains, locus YMR307W, strain GAS1, hits give low values 0.92 | S. cerevisiae deletion strains, locus YNL067W, strain RPL9B, hits give low values 0.971 | S. cerevisiae deletion strains, locus YNL128W, strain TEP1, hits give low values 0.898 | S. cerevisiae deletion strains, locus YNL153C, strain GIM3, hits give low values 1 | S. cerevisiae deletion strains, locus YNL183C, strain NPR1, hits give low values 0.918 | S. cerevisiae deletion strains, locus YNL233W, strain BNI4, hits give low values 0.978 | S. cerevisiae deletion strains, locus YNL250W, strain rad50, hits give low values 0.986 | S. cerevisiae deletion strains, locus YNL271C, strain bni1, hits give low values 0.986 | S. cerevisiae deletion strains, locus YNL298W, strain CLA4, hits give low values 0.988 | S. cerevisiae deletion strains, locus YNL307C, strain MCK1, hits give low values 0.96 | S. cerevisiae deletion strains, locus YNL322C, strain KRE1 (second series), hits give low values 1.02 | S. cerevisiae deletion strains, locus YNL322C, strain KRE1, hits give low values 1.01 | S. cerevisiae deletion strains, locus YNR049C, strain mso1, hits give low values 1.01 | S. cerevisiae deletion strains, locus YNR052C, strain pop2, hits give low values 0.971 | S. cerevisiae deletion strains, locus YOL012C, strain htz1 0.791 | S. cerevisiae deletion strains, locus YOL147C, strain pex11, hits give low values 0.999 | S. cerevisiae deletion strains, locus YOR001W, strain rrp6, hits give low values 0.951 | S. cerevisiae deletion strains, locus YOR061W, strain CKA2, hits give low values 1.01 | S. cerevisiae deletion strains, locus YOR069W, strain VPS5, hits give low values 1 | S. cerevisiae deletion strains, locus YOR070C, strain gyp1, hits give low values 0.974 | S. cerevisiae deletion strains, locus YOR080W, strain dia2, hits give low values 0.994 | S. cerevisiae deletion strains, locus YOR083W, strain WHI5, hits give low values 0.93 | S. cerevisiae deletion strains, locus YOR106W, strain vam3, hits give low values 0.914 | S. cerevisiae deletion strains, locus YOR136W, strain idh2, hits give low values 0.991 | S. cerevisiae deletion strains, locus YOR144C, strain elg1, hits give low values 1 | S. cerevisiae deletion strains, locus YOR184W, strain ser1, hits give low values 0.999 | S. cerevisiae deletion strains, locus YOR231W, strain MKK1, hits give low values 0.991 | S. cerevisiae deletion strains, locus YOR265W, strain rbl2, hits give low values 0.998 | S. cerevisiae deletion strains, locus YOR290C, strain snf2, hits give low values 0.957 | S. cerevisiae deletion strains, locus YOR316C, strain cot1, hits give low values 0.993 | S. cerevisiae deletion strains, locus YPL051W, strain arl3, hits give low values 0.94 | S. cerevisiae deletion strains, locus YPL055C, strain LGE1, hits give low values 0.782 | S. cerevisiae deletion strains, locus YPL078C, strain atp4, hits give low values 0.916 | S. cerevisiae deletion strains, locus YPL106C, strain sse1, hits give low values 1.02 | S. cerevisiae deletion strains, locus YPL240C, strain hsp82, hits give low values 0.992 | S. cerevisiae deletion strains, locus YPL241C, strain CIN2, hits give low values 0.999 | S. cerevisiae deletion strains, locus YPL256C, strain CLN2, hits give low values 0.979 | S. cerevisiae deletion strains, locus YPR119W, strain clb2, hits give low values 0.998 | S. cerevisiae deletion strains, locus YPR141C, strain kar3, hits give low values 0.997 | S. cerevisiae deletion strains, locus YPR163C, strain tif3, hits give low values 0.975 | S. cerevisiae deletion strains, locus YPR167C, strain met16, hits give low values 0.991 | S. cerevisiae deletion strains, strain wtn01, hits give low values 0.959 | S. cerevisiae strains, strain wild type, hits give low values 0.99
